DNMT1 inh – DNMT1 (human) enzyme inhibition; 360,000 compounds, 0.83% hits; DNMT1 molecular beacon, Hinp1I cleavage, fluorescence; P26358; inhibition (reported as % activation of signal), % at 10 µM; AID 588458; in the data active = inhibition above about 50%
LEDGF integ inh – blocks HIV-1 LEDGF/p75-dependent DNA integration. TR-FRET IN-LEDGF/p75 DNA integration, Eu/Cy5. inhibition, % at 3.7 µM. 370,000 compounds, 0.64% hits;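 active = inhibition above the screen-wide mean plus 3 SD, cut at about 13% in these data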;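 also: signal is the Cy5 over europium emission ratio at 671 and 618 nm; 0% = plate median of compound wells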
rCAG binder – binds r(CAG) RNA repeats; AID 651821; inhibition, % at 3 µM; 370,000 compounds, 1.3% hits; r(CAG) RNA repeat, TO-PRO-1 dye displacement fluorescence;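 active = inhibition above the plate cutoff, the mean of all test compounds on that plate plus 3 SD, cut at about 35% in these data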;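 also: 0% = DMSO alone and 100% = 100 µM mitoxantrone as full dye displacement; higher means more dye released from RNA so lower well fluorescence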
UHRF1 MBD2 ctr – blocks human UHRF1 binding to methylated DNA; 370,000 compounds, 0.75% hits; UHRF1 binding to methylated oligo, TR-FRET; inhibition, % at 4.4 µM; Q96T88; in the data active = inhibition above about 21%;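 also: UHRF1 SRA domain binding a hemimethylated CpG hairpin DNA probe; 0% = median of test compound wells and 100% = reference inhibitor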
Target sequence (Q96T88 whole entry, looked up, the tested form may be a part): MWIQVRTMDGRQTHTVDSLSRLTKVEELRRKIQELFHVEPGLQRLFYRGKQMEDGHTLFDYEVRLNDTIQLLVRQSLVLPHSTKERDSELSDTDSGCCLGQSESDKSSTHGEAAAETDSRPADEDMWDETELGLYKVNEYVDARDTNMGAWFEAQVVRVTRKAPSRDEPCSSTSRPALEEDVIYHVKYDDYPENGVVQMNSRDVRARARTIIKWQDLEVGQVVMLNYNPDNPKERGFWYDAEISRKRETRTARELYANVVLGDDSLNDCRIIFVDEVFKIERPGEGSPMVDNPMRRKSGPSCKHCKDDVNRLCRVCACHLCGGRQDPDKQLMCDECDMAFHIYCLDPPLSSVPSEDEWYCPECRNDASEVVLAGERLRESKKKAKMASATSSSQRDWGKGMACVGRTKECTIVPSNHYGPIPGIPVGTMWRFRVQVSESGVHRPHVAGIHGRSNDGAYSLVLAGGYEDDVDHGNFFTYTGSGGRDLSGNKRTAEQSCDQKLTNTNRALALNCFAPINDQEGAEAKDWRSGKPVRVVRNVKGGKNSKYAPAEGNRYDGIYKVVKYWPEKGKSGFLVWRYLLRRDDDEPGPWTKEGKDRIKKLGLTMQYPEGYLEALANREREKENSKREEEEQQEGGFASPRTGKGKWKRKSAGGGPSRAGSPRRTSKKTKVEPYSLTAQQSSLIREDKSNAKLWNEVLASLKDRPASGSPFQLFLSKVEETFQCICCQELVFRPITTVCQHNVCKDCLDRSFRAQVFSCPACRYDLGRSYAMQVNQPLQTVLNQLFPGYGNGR
MBD2 inh – blocks human MBD2 binding to methylated DNA; Q9UBB5; TR-FRET, MBD2 binding to methylated oligonucleotide; inhibition, % at 4.4 µM; 370,000 compounds, 0.31% hits; in the data active = inhibition above about 13%
PG9 Ab binder – PG9 antibody binding by small molecule; TR-FRET gp120-PG9 antibody binding; inhibition, % at 6.7 µM; 360,000 compounds, 0.43% hits; AID 624416; in the data active = inhibition above about 8.5%
UHRF1 DNA bind – counter-screen for MBD2 inhibitors: human UHRF1 methylated DNA binding inhibitors | 1,000 compounds, 25% hits | shares compounds with MBD2 inh | inhibition, % at 4.4 µM | UHRF1 binding to methylated oligonucleotide, TR-FRET; in the data active = inhibition above about 21%;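 also: UHRF1 SRA domain binding a labeled hemimethylated CpG hairpin DNA; 0% = vehicle only and 100% = reference inhibitor with vehicle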
MBD2 confirm – confirmation of human MBD2-DBD methylated oligonucleotide binding inhibitors; shares compounds with MBD2 inh; TR-FRET MBD2-DBD binding to methylated oligonucleotide; inhibition, % at 4.4 µM; 1,000 compounds, 26% hits; AID 720531
IN multimer up – counter-screen for LEDGF/p75 integration inhibitors: HIV-1 integrase multimerization activators. shares compounds with LEDGF integ inh. TR-FRET HIV-1 integrase multimerization, biochemical. activation, % at 7.7 µM. 2,000 compounds, 17% hits. AID 1053131; in the data active = activation above about 8.9%
TR-FRET interf – TR-FRET optical interference, LEDGF/p75 integration counter-screen | 2,000 tested, under 10 active | TR-FRET optical interference counterscreen, HIV-1 IN multimerization | shares compounds with LEDGF integ inh | AID 1053135 | inhibition, % at 7.7 µM;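 active = inhibition above the mean over all tested compounds plus 3 SD, which no compound reached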;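 also: 0% = integrase with antibodies and DMSO and 100% = antibodies without integrase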
IN-LEDGF confirm – confirmation of HIV-1 LEDGF/p75-dependent integration inhibitors. shares compounds with LEDGF integ inh. TR-FRET LEDGF/p75-dependent HIV-1 integration, biochemical. inhibition, % at 3.7 µM. 2,000 compounds, 36% hits. AID 1053136
* hit, by the source's call; / = no result given. In the library only some 3.5% were active in any assay of this set; here they are far more common. Rule as the data show it, unless noted: active = inhibition above about 14%; inactive = the rest.

SMILES	DNMT1 inh	LEDGF integ inh	rCAG binder	UHRF1 MBD2 ctr	MBD2 inh	PG9 Ab binder	UHRF1 DNA bind	MBD2 confirm	IN multimer up	TR-FRET interf	IN-LEDGF confirm
O=C(NCC1COc2ccccc2O1)c1ccc(Cl)c(S(=O)(=O)N2CCCC2)c1 (configuration not stated)	-2	5	-1	3	1	0	/	/	/	/	/
COc1cc(OC)cc(-c2sc3ccc(OC)cc3c2C#CC2(N)CCCCC2)c1	-32	9	12	29*	14*	-1	3	7	/	/	/
CCN(C[C@H]1N[C@@](Cc2ccccc2)(C(=O)OC)[C@H]2C(=O)N(Cc3ccccc3)C(=O)[C@@H]12)S(=O)(=O)c1ccc(C(F)(F)F)cc1	6	25*	23	2	5	-2	/	/	0	-2	-14
C#CCOCCOCCOCCNc1nc(N2CCN(C(=O)[C@H](CO)n3cc([C@@H](N)C(C)C)nn3)CC2)nc(N2CCN(C(=O)[C@H](CO)n3cc([C@@H](N)C(C)C)nn3)CC2)n1	9	5	-3	22*	15*	0	11	6	/	/	/
O=c1c(-c2ccco2)nc2ccccc2n1C(c1ccccc1)c1nc2ccccc2[nH]1 (configuration not stated)	/	3	29	-7	-6	-1	/	/	/	/	/
COc1ccccc1NC1=C(N2CCCCC2)C(=O)c2ccccc2C1=O	-3	/	/	/	/	/	/	/	/	/	/
O=C(O)c1cc(N2C(=O)C=CC2=O)cc(N2C(=O)C=CC2=O)c1	82*	62*	15	97*	80*	3	77*	39*	2	-9	53*
COc1ccccc1NC(=O)Cc1cccc2ccccc12	-2	3	-2	-3	-4	0	/	/	/	/	/
Cn1cnc([N+](=O)[O-])c1S(=O)(=O)Oc1ccccc1	2	-2	0	7	14*	3	3	2	/	/	/
O=S1(=O)CC(N2CCCC2)CN1 (configuration not stated)	/	3	2	15	15*	/	10	3	/	/	/
CC(C)NC(=O)c1sc(=S)n2c1[nH]c(=O)c1ccc(C(=O)NCCc3ccc(Cl)cc3)cc12	-24	-3	4	1	-1	-3	/	/	/	/	/
O=C(c1ccncc1)c1ccc(NS(=O)(=O)c2ccc(Br)s2)cc1	-3	2	31	-2	0	-2	/	/	/	/	/
O=C(CN1CCN(c2ccccn2)CC1)Nc1ccc([N+](=O)[O-])cc1C(=O)Nc1ccccc1F	-1	1	0	2	0	0	/	/	/	/	/
CCC(c1nnnn1Cc1ccco1)N(CCc1ccccc1)Cc1cc2cc(C)ccc2[nH]c1=O (configuration not stated)	-5	4	21	-7	-2	-1	/	/	/	/	/
CC1OC(Nc2cccc3ccccc23)C(O)C(O)C1O (configuration not stated)	-18	36*	10	-5	-8	-2	/	/	3	-13	5
O=C1CN=C(Nc2ccccc2)N1Cc1cccs1	2	2	-3	-1	35*	0	3	2	/	/	/
CCOc1ccc(C2C(C(=O)c3ccc(C)o3)=C(O)C(=O)N2c2nc(C)c(C(=O)OC)s2)cc1 (configuration not stated)	0	1	24	-1	-8	0	/	/	/	/	/
CCCNC(=O)C1(C)CCN(C(=O)c2c(Cl)cccc2Cl)C1 (configuration not stated)	-1	-1	2	1	6	0	/	/	/	/	/
C=C(C)C(=O)Nc1cccc(C2=NOC3(C2)C[C@H](C(N)=O)N(C(=O)/C=C/C)C3)c1 (some centres not stated)	99*	26*	12	82*	46*	3	73*	48*	19*	-96	34*

High-throughput results as filed in PubChem.
